PD-1 reversal – activators reversing PD-1 mediated T-cell inhibition, primary screen, luminescence, primary human CD4 T cells, PD-L1 beads. CellTiter-Glo 96 h. activation, % (concentration not given with the values). 29,000 tested, under 10 active. AID 2316, 2010; call rule not given here;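 note: 0% = median vehicle wells and 100% = positive control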
NOMO-1 viab – NOMO-1 AML cell viability reduction, primary screen, STK33 inhibitor project, CellTiter-Glo luminescence | NOMO-1 AML viability, 72 h | inhibition, % (concentration not given with the values) | hit rate 7.5% among 37,000 | AID 2330, 2010; in the data active = inhibition above about 80%; inconclusive = no clear call, values can overlap the other calls
STK33 inh – STK33 kinase inhibitors, primary screen, biochemical, luminescence, ADP-Glo, MBP substrate | Serine/threonine-protein kinase 33 (Homo sapiens), Q9BYT3 | inhibition, % at 12.5 µM | hit rate 0.44% among 27,000 | AID 2322, 2010; in the data active = inhibition above about 20%; inconclusive = no clear call, values can overlap the other calls
Target sequence (Q9BYT3 whole entry, looked up): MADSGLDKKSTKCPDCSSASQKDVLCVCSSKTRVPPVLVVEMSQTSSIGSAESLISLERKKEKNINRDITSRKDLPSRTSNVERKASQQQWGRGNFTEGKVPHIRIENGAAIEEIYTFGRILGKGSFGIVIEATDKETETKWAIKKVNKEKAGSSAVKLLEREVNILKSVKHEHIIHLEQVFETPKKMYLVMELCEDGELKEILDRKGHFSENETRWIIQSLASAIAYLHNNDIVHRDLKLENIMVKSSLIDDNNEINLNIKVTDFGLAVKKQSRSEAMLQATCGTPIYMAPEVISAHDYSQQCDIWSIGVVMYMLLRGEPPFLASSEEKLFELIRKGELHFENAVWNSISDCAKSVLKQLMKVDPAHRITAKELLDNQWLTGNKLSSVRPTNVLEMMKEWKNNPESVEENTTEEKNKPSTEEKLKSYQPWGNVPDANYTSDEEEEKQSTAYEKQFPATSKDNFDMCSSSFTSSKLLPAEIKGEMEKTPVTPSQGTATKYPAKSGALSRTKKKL
Numbers without * were called inactive; ? = inconclusive; . = no result shown. Many of the other results were omitted from the sample, so hits are more common in it than they were.

SMILES	PD-1 reversal	NOMO-1 viab	STK33 inh
CC1=CS(=O)(=O)CC1SC(=S)NC(C)C (centres undefined)	-1.0	?	.
COc1ccc(CN(C)C[C@@H]2Oc3ccc(NC(=O)Nc4cccc5ccccc45)cc3C(=O)N([C@@H](C)CO)C[C@@H]2C)cc1	-0.5	34.4	4.6
CCCCCCCCN1C(=O)C(C(C)=O)=C(C)C1(C)O (centres undefined)	-37.2	97.8*	-3.4
NC(=O)CSc1nc2c(c(=O)n1-c1ccccc1)C1=C(CCC1)C2	-0.9	46.6	.
C[C@@H]1CN([C@@H](C)CO)C(=O)c2cccc(NC(=O)Nc3ccccc3)c2O[C@H]1CN(C)Cc1ccc(C(=O)Nc2ccccc2N)cc1	-0.8	124.8*	.
Cc1ccc(NC(=O)c2cc(=O)[nH]c(=O)[nH]2)cc1	1.7	-2.5	1.4
O=C(CSc1nc2sc3c(c2c(=O)n1-c1ccccc1)CCCC3)Nc1ccccc1	.	29.5	-3.0
CCOC(=O)c1ccc(NC(=O)c2ccco2)cc1	1.6	7.8	.
CC/C=C\C=C\C(O)C/C=C\CCCCCCCC(=O)O (centres undefined)	.	.	-4.1
COc1ccc(C(NC(=O)c2ccccc2)c2ccc3cccnc3c2O)c(OC)c1 (centres undefined)	-9.3	109.0*	1.9
C[C@@H]1CN([C@H](C)CO)C(=O)c2cc(NS(=O)(=O)c3ccc(F)cc3)ccc2O[C@@H]1CN(C)Cc1ccc(Oc2ccccc2)cc1	-1.2	85.6*	.
c1ccc(-c2ccc3ccccc3n2)nc1	-2.5	104.2*	.
C[C@H](CO)N1C[C@H](C)[C@H](CN(C)Cc2ccc(C(=O)Nc3ccccc3N)cc2)Oc2c(NC(=O)Nc3ccc(C(F)(F)F)cc3)cccc2C1=O	-2.0	60.2	.
CC(=O)c1c(C)oc2ccc(N(C(=O)c3ccncc3)S(=O)(=O)c3ccc(F)cc3)cc12	0.3	31.1	0.0
C[C@@H]1CN([C@H](C)CO)C(=O)Cc2cc(NS(=O)(=O)c3ccccc3)ccc2O[C@H]1CN(C)Cc1ccccc1	.	20.3	-0.6
O=c1[nH]c2ccccc2n1CCCSc1nc2ccccc2[nH]1	0.1	61.7	0.5
O=C(COc1ccc(Cl)cc1)Nc1ccc(O)c(-c2nc3ccccc3o2)c1	.	98.1*	-1.1
C[C@H]1CN([C@@H](C)CO)C(=O)c2cc(NC(=O)Nc3cccc4ccccc34)ccc2O[C@H]1CN(C)Cc1ccc(-c2ccccc2)cc1	-0.8	58.0	5.3
C[C@H]1CN([C@@H](C)CO)C(=O)c2cc(NC(=O)CCCCCC(=O)Nc3ccccc3N)ccc2O[C@@H]1CN(C)Cc1ccncc1	0.2	18.8	.
COc1ccc(NC(=O)Nc2ccc3c(c2)CC(=O)N([C@H](C)CO)C[C@H](C)[C@H](CN(C)S(=O)(=O)c2ccc(C)cc2)O3)cc1	.	121.6*	0.3
Cc1cc(C)c(Cn2nc(C(C)(C)C)cc2C(=O)NN2CCOCC2)c(C)c1	4.1	24.8	-0.8
COc1cc([N+](=O)[O-])cc(CN2CCN(CCO)CC2)c1O	2.6	-17.9	0.0
O=C(O)CNC(=O)CSc1ccc(Cl)cc1	-1.4	24.7	-2.9
Cc1ccc(S(=O)(=O)N(C)CC(=O)Nc2cccc(I)c2)cc1	1.0	2.1	-1.1
Cc1ccc(NC(=O)CCN2C(=O)c3ccccc3C2=O)cc1[N+](=O)[O-]	.	-14.2	-3.5
SMILES	PD-1 reversal	NOMO-1 viab	STK33 inh
C=CCNC(=O)COc1ccc(Cl)cc1Cl	0.9	115.0*	.
O=C(OCCO)c1cccc2c1-c1ccccc1C2=O	0.0	25.7	.
CC(=O)O[C@H]1C(=O)[C@@]2(C)C([C@H](OC(=O)c3ccccc3)[C@]3(O)C[C@H](OC(=O)[C@H](O)[C@@H](NC(=O)c4ccccc4)c4ccccc4)C(C)=C1C3(C)C)[C@]1(OC(C)=O)CO[C@@H]1C[C@@H]2O (some centres undefined)	-1.9	97.6*	2.4
C[C@@H]1CN([C@@H](C)CO)C(=O)c2cccc(NS(=O)(=O)c3ccc(Cl)cc3)c2O[C@@H]1CN(C)Cc1ccc(Oc2ccccc2)cc1	-2.0	87.5*	.
N#CC(C(=O)c1ccccc1Cl)=C1SCCCS1	-0.7	114.4*	.
O=C(/C=C/c1ccccc1)c1ccc(O)cc1	.	105.5*	26.8*
C[C@@H]1CN([C@H](C)CO)C(=O)Cc2cc(NS(=O)(=O)c3cccs3)ccc2O[C@H]1CN(C)Cc1ccc(Oc2ccccc2)cc1	.	88.5*	5.0
C[C@@H]1CN([C@@H](C)CO)C(=O)c2cccc(NC(=O)Nc3ccc(C(F)(F)F)cc3)c2O[C@H]1CN(C)C(=O)NC1CCCCC1	-3.2	73.3	.
Cc1sc2ncnc(SCC(=O)c3ccc(Cl)cc3)c2c1C	.	21.8	-5.1
C[C@@H]1CN([C@@H](C)CO)C(=O)c2cccc(NC(=O)c3nc4ccccc4s3)c2O[C@@H]1CN(C)CC1CCCCC1	-11.7	116.7*	.
O=C(NCC[n+]1ccc2ccccc2c1)c1ccccc1	0.0	44.1	.
C[C@@H]1CN([C@@H](C)CO)C(=O)Cc2cc(NC(=O)Cc3ccccc3)ccc2O[C@@H]1CN(C)Cc1ccccc1	0.8	43.7	1.6
CCOC(=O)c1ccccc1NC(=O)C(C)Oc1ccc2c(C)cc(=O)oc2c1 (centres undefined)	.	103.8*	1.4
COc1cccc(C2CC(=O)NC(SCC(=O)Nc3ccccc3Cl)=C2C#N)c1OC (centres undefined)	2.9	-8.0	-2.7
C=CCSc1c2c(c(C#N)c3nc4ccccc4n13)CCC2	-8.4	58.5	.
Cc1ccc(S(=O)(=O)Nc2ccc3c(c2)C(=O)N([C@H](C)CO)C[C@@H](C)[C@H](CN(C)Cc2ccc(Oc4ccccc4)cc2)O3)cc1	-1.8	83.5*	.
O=c1c(C(F)(F)F)cccn1Cc1ccccc1	-1.5	5.4	-1.4
COc1ccc(C2C3=C(CC(C)(C)CC3=O)N(C)C3=C2C(=O)CC(C)(C)C3)cc1	-0.4	7.1	.

Source: PubChem (Broad Institute)
